Here are results for 40 molecules from PubChem BioAssay (Tox21).

Inconclusive results are not listed. Entries that show only a call come without a potency. Active and inactive are the calls of the source. Calls come from the whole dose curve; as a rule, active = well fitted cell-killing curve with a large enough effect in the repeat runs; inconclusive = weak or mixed curves, or effect the other way; inactive = flat fitted curve, though single readings scatter.
Potency is the fitted concentration of half-maximal effect.

A short description of the assay: cAMP Responsive Elements (CRE) small molecule agonists, cell-based qHTS assay: qHTS cell viability counter screen (AID 2060914).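 Note: viability read after 3 h of compound exposure; nearly all actives have a fitted effect of over 50% in size.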 The settings on record: CRE-bla HEK293T viability, CellTiter-Glo luminescence, 5 h; series mostly up to 92.4 µM. From the text: National Center for Advancing Translational Sciences [NCATS]
Division of Preclinical Innovation [DPI]
U.S. Environmental Protection Agency [EPA]
National Institutes of Environmental Health Sciences [NIEHS]
National Toxicology Program [NTP]
U.S. Food and Drug Administration [FDA]
CREB (cyclic-AMP Responsive Element Binding Protein) is a cellular transcription factor. It binds to certain DNA sequences called cAMP Responsive Elements (CRE) and regulates the transcription of the genes. […] This cell line can be used to find agonists/antagonists of the cyclic AMP signaling pathway. The activation of the report gene under culture conditions can be detected by fluorescence intensity. This cell line has been used to screen the Tox21 10K compound library to identify agonists that induce oxidative stress. The cytotoxicity of the Tox21 compound library against the CRE-bla cell line was tested in parallel by measuring the cell viability using CellTiter-Glo assay (Promega, Madison, WI) in the same wells.
Tox21 Assay Protocol Summary:
CRE-bla Hek 293T cells were suspended in assay medium (DMEM containing 10% dialyzed FBS, 0.1 mM NEAA, 1 mM sodium pyruvate and 25 mM HEPES) and dispensed at 2,000 cells/5 uL /well into 1536-well black wall/clear bottom plates using a Multidrop Combi (ThermoFisher Scientific, Waltham, MA) dispenser. After the assay plates were incubated at 37 C/5% CO2 for 18 hrs, 23 nL of compounds dissolved in DMSO, positive controls or DMSO only was transferred to the assay plate by a pintool workstation (Kalypsys, San Diego, CA). After the plates were incubated at 37 C/5% CO2 for 3 hrs, 1 uL of LiveBLAzer B/G FRET substrate (Invitrogen, Carlsbad, CA) was added to each well using Bioraptr Flying Reagent Dispenser (FRD, Aurora Discovery, San Diego, CA). The plates were incubated at room temperature for 2 h, then fluorescence intensities were measured using an Envision plate reader (PerkinElmer, Shelton, CT) at Excitation 405nm, Emission 460nm and 530nm. The % activity was determined from the ratio of 460nm/530nm. For cell viability readout that measures cytotoxicity, 4 uL /well of CellTiter-Glo reagent was added into the assay plates using Bioraptr FRD. After 30 min incubation at room temperature, the luminescence intensity in the assay plates was measured using a ViewLux (PerkinElmer, Shelton, CT) plate reader.
Background: Quantitative high-throughput screening tests each substance at several concentrations.
`Cc1ccc2c(C)cccc2c1`: the Potency entry was “inactive”.

For `CC[N+](CC)(CC)CC`, the Potency entry is “inactive”.

Turning to `C[As+](C)(C)CC(=O)[O-]`, the Potency entry was “inactive”.

Take `Oc1c(I)cc(I)cc1I`: the Potency entry was “inactive”.

Take `C=CCC1=C(C)[C@@H](OC(=O)[C@@H]2[C@@H](C=C(C)C)C2(C)C)CC1=O`: the Potency entry was “inactive”.

In the case of `CCCCCCOC(=O)c1ccccc1C(=O)OCCCCCC`, the Potency result is “inactive”.

Turning to `Cc1cc(C)c(C(=O)P(=O)(c2ccccc2)c2ccccc2)c(C)c1`, the Potency entry was “inactive”.

For `CC(=O)Nc1cc([As](=O)(O)O)ccc1O`, the Potency entry was “inactive”.

Turning to `O=Cc1cccc(Oc2ccccc2)c1`, the Potency entry is “inactive”.

For the molecule `CCOc1cccc(C2(N3CCN(c4ccccc4)CC3)CCC(C)CC2)c1` (stereo not given), the Potency result is “inactive”.

Regarding `CC(C)=CC1C(C(=O)OC(C#N)c2cccc(Oc3ccccc3)c2)C1(C)C` (stereo not given), the Potency entry is “inactive”.

As to `N[C@@H](Cc1ccc(Oc2cc(I)c(O)c(I)c2)c(I)c1)C(=O)O`, the Potency result was “inactive”.

As for `C[C@H](CN1CCOCC1)C(C(=O)N1CCCC1)(c1ccccc1)c1ccccc1`, the Potency result was “inactive”.

Take `O=C(O)C(F)(F)C(F)(F)C(F)(F)C(F)(F)C(F)(F)C(F)(F)C(F)(F)C(F)(F)F`: the Potency entry was “inactive”.

`N#Cc1ccc(N(CC(N)=O)CC(F)(F)F)cc1C(F)(F)F`: the Potency entry was “inactive”.

Regarding `O=C(O)C(Br)(Br)Br`, the Potency entry was “inactive”.

For the molecule `C=CC1(C)OC(=O)N(c2cc(Cl)cc(Cl)c2)C1=O` (stereo not given), the Potency result was “inactive”.

In the case of `CC(C)(C)c1ccccc1O`, the Potency entry is “inactive”.

Regarding `N#Cc1cc(I)c(O)c(I)c1`, the Potency result was “inactive”.

On to `CC(=O)C1CCOC1=O` (stereo not given), for which the Potency entry was “inactive”.

For `COP(=S)(OC)Oc1cc(Cl)c(I)cc1Cl`, the Potency result is “inactive”.

Turning to `O=[N+]([O-])c1cccc2c([N+](=O)[O-])cccc12`, the Potency is 61.4 µM (active).

`CCOP(=S)(OCC)Oc1ccc2c(C)c(Cl)c(=O)oc2c1`: the Potency entry is “inactive”.

On to `CC(=O)[O-].CC(=O)[O-].CC(=O)[O-].[Cr+3]`, for which the Potency result is “inactive”.

Turning to `[CH3][Sn]([CH3])([Cl])[Cl]`, the Potency result was “inactive”.

In the case of `O=C(O)c1ccc2[nH]cc(CCCCN3CC=C(c4ccccc4)CC3)c2c1`, the Potency result is “inactive”.

In the case of `O=C(NC(=O)c1c(F)cccc1F)Nc1ccc(Oc2ccc(C(F)(F)F)cc2Cl)cc1F`, the Potency entry is “inactive”.

`Oc1ccc(C2(c3ccc(O)cc3)CCCCC2)cc1`: the Potency result is “inactive”.

In the case of `C=CCO`, the Potency result is “inactive”.

Turning to `OC[P+](CO)(CO)CO`, the Potency entry was “inactive”.

For `COc1c(C(C)(C)C)cc([N+](=O)[O-])c(C)c1[N+](=O)[O-]`, the Potency result is “inactive”.

Regarding `Clc1ccc(C(OCCN2CCCCC2)c2ccccc2)cc1` (stereo not given), the Potency result is “inactive”.

For `N#CC(Cl)Cl`, the Potency entry was “inactive”.

Regarding `CN1C[C@@H](NS(=O)(=O)N(C)C)C[C@@H]2c3cccc4c3c(cn4C)C[C@H]21`, the Potency entry is “inactive”.

On to `Clc1ccc(Cl)c(Cl)c1`, for which the Potency result was “inactive”.

For the molecule `CCC(C)Br` (stereo not given), the Potency result was “inactive”.

As for `C=C(C#N)CCC#N`, the Potency entry was “inactive”.

As for `CCN(CC)CCOC(=O)C(O)(c1ccccc1)c1ccccc1`, the Potency entry is “inactive”.

As to `CCCCSP(=O)(SCCCC)SCCCC`, the Potency result is “inactive”.

With `O=P(OCC(Br)CBr)(OCC(Br)CBr)OCC(Br)CBr` (stereo not given), the Potency result was “inactive”.
